Sampled rows, rich in hits. Any-hit rate of the full collection: about 3.5%.
TEAD-YAP inh – TEAD-YAP interaction inhibition; HEK-TIYL cells, TEAD-Gal4/YAP UAS-luciferase luminescence; inhibition, % at 9.12 µM; 1.4% of 640,000 active; in the data active means inhibition above about 32%;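 further: 0% = median of test compound wells and 100% = reference inhibitor wells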
MITF inh – inhibitors of human MITF | O75030 | AlphaScreen MITF homodimerization, bead proximity signal | inhibition, % at 2.6 µM | 0.91% of 650,000 active | AID 1259374; in the data active means inhibition above about 50%;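 further: 0% = vehicle wells with protein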
GPR151 ag – activators of human GPR151; Q8TDV0; PathHunter beta-arrestin GPR151 cells, luminescence; activation, % at 11.2 µM; 1% of 650,000 active; AID 1508602; in the data active means activation above about 4.9%;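 further: 0% = median of compound wells and 100% = cells with positive control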
Target sequence (Q8TDV0 whole entry, looked up): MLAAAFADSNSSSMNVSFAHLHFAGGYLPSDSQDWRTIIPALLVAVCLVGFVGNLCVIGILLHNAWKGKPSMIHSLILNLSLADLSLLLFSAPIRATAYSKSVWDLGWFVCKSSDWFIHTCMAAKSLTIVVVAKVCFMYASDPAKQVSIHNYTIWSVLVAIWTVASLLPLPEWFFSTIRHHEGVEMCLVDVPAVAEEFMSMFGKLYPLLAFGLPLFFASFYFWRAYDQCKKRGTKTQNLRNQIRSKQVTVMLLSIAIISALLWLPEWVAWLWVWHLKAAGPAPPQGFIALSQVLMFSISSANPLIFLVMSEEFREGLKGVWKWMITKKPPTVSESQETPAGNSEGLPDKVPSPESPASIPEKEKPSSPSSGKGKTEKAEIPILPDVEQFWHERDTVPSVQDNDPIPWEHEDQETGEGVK
FBW7 activator – activators of human E3 ligase FBW7; normalized activity (activation), % at 26.1 µM; Q969H0; AlphaScreen FBW7–phospho-cyclin E peptide binding, activator screen; AID 1259310; 0.13% of 650,000 active; in the data active means normalized activity above about 1.9%;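 further: purified mutant Fbw7 with reduced substrate affinity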
The depositor's hits bear a star; ! = not confirmed by another sample.

What do the screens show for `CN(C)c1ccc(/C=N/NC(=O)CC2(C)OCCO2)cc1`?
TEAD-YAP inh: -11.6; MITF inh: -3.0; GPR151 ag: 2.2; FBW7 activator: -0.1

Results for CSc1ccc(Cl)c(C(=O)Nc2ccc(Br)cn2)c1 ?
TEAD-YAP inh: 35.2*; MITF inh: -6.4; GPR151 ag: 1.2; FBW7 activator: -0.1

What do the screens show for `O=C(COc1ccccc1)Nc1cccc2c1C(=O)c1ccccc1C2=O`?
TEAD-YAP inh: -7.0; MITF inh: -1.2; GPR151 ag: 0.6; FBW7 activator: -0.1

What do the screens show for `CCN1/C(=C/c2cc(C)[n+](CCO)c(C)c2)Sc2ccccc21`?
TEAD-YAP inh: 33.2*; MITF inh: 1.2; GPR151 ag: 1.3; FBW7 activator: -0.2

How did CCCc1cc(N2CCN(c3ccc(OC)cc3)CC2)n2cnnc2n1 do in these assays?
TEAD-YAP inh: 42.1*; MITF inh: -4.9; GPR151 ag: -0.3; FBW7 activator: -0.1

What do the screens show for `COc1cc(Nc2cccc(C(=O)NCCc3ccc(O)cc3)n2)cc(OC)c1OC`?
TEAD-YAP inh: 34.9*; MITF inh: 13.0; GPR151 ag: 0.9; FBW7 activator: 0.0

How did Cc1cc(NC(=O)c2cc3ccccc3o2)ccc1-c1cc2ccccc2oc1=O do in these assays?
TEAD-YAP inh: 9.3; MITF inh: 3.1; GPR151 ag: 0.5; FBW7 activator: 0.0

Results for C=CCN1CC(c2nc3ccccc3n2CC(C)C)CC1=O (stereo unspecified) ?
TEAD-YAP inh: 13.2; MITF inh: 4.1; GPR151 ag: -1.2; FBW7 activator: 0.3

Results for COc1ccc(CCNc2ncnc3scc(-c4ccccc4)c23)cc1OC ?
TEAD-YAP inh: 50.4*; MITF inh: -8.9; GPR151 ag: 2.7; FBW7 activator: -0.1

What do the screens show for `Cc1cc(C)c(NC(=O)COc2ccc(Cl)cc2)c(C)c1`?
TEAD-YAP inh: 24.9; MITF inh: 9.0; GPR151 ag: 0.2; FBW7 activator: 0.2

What do the screens show for `CCN1CCN(C(=O)/C(C#N)=C/c2cc(C)n(C3CCCC3)c2C)CC1`?
TEAD-YAP inh: -14.7; MITF inh: 14.7; GPR151 ag: -1.5; FBW7 activator: 0.7

What do the screens show for `c1ccc(-n2cnc3c(NCc4nc5ccccc5[nH]4)nc(N4CCN(c5ccccn5)CC4)nc32)cc1`?
TEAD-YAP inh: 47.8*; MITF inh: -0.9; GPR151 ag: -1.8; FBW7 activator: -0.1

Results for CCC(=O)NNC(=O)CNc1cccc(Cl)c1 ?
TEAD-YAP inh: -11.8; MITF inh: 16.6; GPR151 ag: -0.2; FBW7 activator: 0.7

Results for N#CC1=C(N)N(c2ccccc2)S(=O)(=O)c2cc([N+](=O)[O-])ccc21 ?
TEAD-YAP inh: 56.1*; MITF inh: 14.0; GPR151 ag: -1.3; FBW7 activator: 0.0

What do the screens show for `N#CC(C#N)C(C#N)(C#N)C1CCCC1=O` (stereo unspecified)?
TEAD-YAP inh: 6.5; MITF inh: 78.3*; GPR151 ag: -0.6; FBW7 activator: -0.7

Results for CCOc1ccc(CN[C@@H]2C[C@@H](C(=O)NC)N(CC(C)C)C2)cc1 ?
TEAD-YAP inh: -8.1; MITF inh: 8.0; GPR151 ag: 0.5; FBW7 activator: -0.1

What do the screens show for `Oc1c(CN2CCN(c3cccc(Cl)c3)CC2)cc(COCc2ccccc2)c2cccnc12`?
TEAD-YAP inh: 12.8; MITF inh: 9.3; GPR151 ag: -0.2; FBW7 activator: -0.9

What do the screens show for `CCN1C(=O)CC(C(=O)OC)C12CCN(C/C=C/c1ccc(N(C)C)cc1)CC2` (stereo unspecified)?
TEAD-YAP inh: -13.0; MITF inh: -1.3; GPR151 ag: -0.7; FBW7 activator: -0.1

Results for O=C(c1ccc(-n2c(=S)[nH]c3ccccc3c2=O)cc1)N1CCN(c2ccccc2)CC1 ?
TEAD-YAP inh: 12.7; MITF inh: 2.0; GPR151 ag: 1.5; FBW7 activator: 0.0

How did CCOC(=O)c1c(C)[nH]c(C(=O)N/N=C\c2ccc([N+](=O)[O-])cc2)c1C do in these assays?
TEAD-YAP inh: 41.4*; MITF inh: 4.7; GPR151 ag: -0.7; FBW7 activator: 0.1

What do the screens show for `COc1ccccc1NC(=O)c1cc2cc(C3(O)CCN(CC(C)C)CC3)ccc2o1`?
TEAD-YAP inh: 0.6; MITF inh: -1.6; GPR151 ag: 1.4; FBW7 activator: 0.0

How did Cc1cc(NCCc2ccc(O)cc2)nc(Nc2ccc(-n3ccnc3)cc2)n1 do in these assays?
TEAD-YAP inh: 41.8*; MITF inh: 5.0; GPR151 ag: 3.3; FBW7 activator: -0.1

How did CCOc1ccc(CNCc2c(C(=O)O)c(C)n(Cc3ccccc3F)c2C)cc1OC do in these assays?
TEAD-YAP inh: -2.4; MITF inh: 3.0; GPR151 ag: 0.6; FBW7 activator: -0.1

Results for O=C(c1cccs1)N1CCN(C2CCCC2)CC1 ?
TEAD-YAP inh: -9.5; MITF inh: 45.0; GPR151 ag: -0.1; FBW7 activator: 0.1

What do the screens show for `O=[N+]([O-])c1ccccc1/C=C/CN1CCSCC1`?
TEAD-YAP inh: -5.5; MITF inh: 40.3; GPR151 ag: 0.6; FBW7 activator: -0.1

Results for CCOc1cc(-c2nc3c(=O)n(C)c(=O)nc-3n(C)n2)ccc1OC(C)C ?
TEAD-YAP inh: 95.3*; MITF inh: 21.1; GPR151 ag: -3.1; FBW7 activator: -0.3

Results for Cc1ccc(-n2c(O)c(/C=N/c3ccccn3)c(=O)[nH]c2=O)cc1 ?
TEAD-YAP inh: 0.5; MITF inh: 1.9; GPR151 ag: 0.2; FBW7 activator: -0.1

How did CCCCOC(=O)c1ccc(NC(=O)c2ccccc2C(=O)c2ncc[nH]2)cc1 do in these assays?
TEAD-YAP inh: -18.5; MITF inh: 20.3; GPR151 ag: 4.8; FBW7 activator: 1.5

What do the screens show for `COC(=O)c1ccc(NC(=O)COc2cccc(C)c2C)cc1`?
TEAD-YAP inh: 7.1; MITF inh: 8.1; GPR151 ag: 1.3; FBW7 activator: 0.3

How did FC(F)(F)c1ccc(Cn2cnc3c(NCc4nc5ccccc5[nH]4)nc(Nc4ccc(C(F)(F)F)cc4)nc32)cc1 do in these assays?
TEAD-YAP inh: -0.1; MITF inh: 9.3; GPR151 ag: 2.0; FBW7 activator: 0.2

What do the screens show for `Cc1csc(NC(=O)CCN2C(=O)/C(=C/C=C/c3ccccc3)SC2=S)n1`?
TEAD-YAP inh: -14.2; MITF inh: 60.7*; GPR151 ag: 0.0; FBW7 activator: -0.4

Results for CN(CC(=O)Nc1cccc(F)c1)CC(=O)Nc1ccc2c(c1)OC(F)(F)O2 ?
TEAD-YAP inh: 13.9; MITF inh: -7.0; GPR151 ag: -1.7; FBW7 activator: 0.6

Results for Cc1ccc(-n2nc3ccc(NC(=O)COc4ccccc4)cc3n2)cc1Cl ?
TEAD-YAP inh: 4.7; MITF inh: -0.7; GPR151 ag: 1.7; FBW7 activator: 5.2*

What do the screens show for `Nc1nonc1-c1nc2ccccc2n1CC(=O)N/N=C/c1ccncc1`?
TEAD-YAP inh: 53.2*; MITF inh: -0.5; GPR151 ag: 1.0; FBW7 activator: 0.1

From PubChem
